# Laboratory results: PubChem BioAssay AID2071 (Sanford-Burnham Center for Chemical Genomics, 2009)
# Screen size: about 280,000 compounds; about 1,700 (0.61%) were called active. No stated cut-off is given here; in the data, active means inhibition mostly above about 24% (no sharp cut-off); inactive means mostly below about 32%. Shown is part of a subset that was picked to be rich in actives.
# Assay: NALP1 inflammasome inhibitors in reconstituted yeast, colorimetric, S. cerevisiae, triplicate retest (AID 2071)
# Settings: S. cerevisiae NALP1/ASC/caspase-1 growth, X-gal OD620, 72 h, stronger effect = higher value
structure (smiles),measurement,setting,value
CCCCCCCCCCCCn1ccc(=N)cc1,inhibition,at 10 µM unless noted,92.4% (active)
O=C(N/N=C/c1c(O)n(C2CC2)c(=S)[nH]c1=O)c1ccccc1,inhibition,at 10 µM unless noted,-16.2% (inactive)
COc1ccc(CNCCc2c[nH]c3ccccc23)cc1OC,inhibition,at 10 µM unless noted,-6% (inactive)
CCN1CCN(Cc2cc(OC)c3c(c2)OCO3)CC1,inhibition,at 10 µM unless noted,-2.2% (inactive)
CN1CCN(C(=O)COc2ccc(C(C)(C)C)cc2Br)CC1,inhibition,at 10 µM unless noted,8.8% (inactive)
O=C(Nc1cccc(OC(=O)N2CCCCC2)c1)N1CCOCC1,inhibition,at 10 µM unless noted,-35.9% (inactive)
CC(C)(C)c1ccc(OC(=O)N2CCCCC2)cc1,inhibition,at 10 µM unless noted,41% (active)
Cc1ccc(S(=O)(=O)N(C)c2ccc(C(=O)NCC3(N(C)C)CCCCC3)cc2)cc1,inhibition,at 10 µM unless noted,9.8% (inactive)
COc1ccc(CNCCc2ccc3c(c2)OCO3)c(OC)c1OC,inhibition,at 10 µM unless noted,30.6% (inactive)
CC(C)c1ccc(OCC(=O)N2CCCN(C)CC2)cc1,inhibition,at 10 µM unless noted,3.6% (inactive)
C=CCN1C(=O)NC(=O)/C(=C/c2ccc(OCC(=O)Nc3ccc(C)cc3)cc2)C1=O,inhibition,at 10 µM unless noted,25% (inactive)
CCN1CCN(c2nc3c(c(=O)[nH]2)CCC3)CC1,inhibition,at 10 µM unless noted,25.1% (inactive)
CN(C)/C=C(\C=[N+](C)C)c1[nH]ncc1[N+](=O)[O-],inhibition,at 10 µM unless noted,35.3% (active)
CCN(CC)C(=O)c1ccc(NC(=O)c2sccc2-c2ccccc2)cc1,inhibition,at 10 µM unless noted,1% (inactive)
O=C(N/N=C/c1c(O)n(C2CC2)c(=S)[nH]c1=O)c1ccccc1Cl,inhibition,at 10 µM unless noted,3.2% (inactive)
Clc1ccc2nc3c(c(-c4ccccc4)c2c1)CNCC3,inhibition,at 10 µM,45% (active)
same,inhibition,"triplicate retest, at 20 µM",66.3%
COc1ccc2[nH]c3c(c2c1)CCN[C@H]3C,inhibition,at 10 µM unless noted,14.7% (inactive)
COc1ccc(N=Cc2c(O)n(C)c(=O)[nH]c2=O)cc1,inhibition,at 10 µM unless noted,12.7% (inactive)
CN(c1ccccc1)c1ccc([N+](=O)[O-])c2nonc12,inhibition,at 10 µM unless noted,-7.2% (inactive)
Cc1nc2ccccc2c(=O)n1-c1ccc(Cl)cc1Cl,inhibition,at 10 µM unless noted,11.2% (inactive)
